Screening results from PubChem BioAssay.
Compounds with a hit are over-represented: about 2.8% of the library has one in this group of screens.
PI5P4Ka inh: inhibitors of human PI5P4K alpha. actives 1.2% (n = 330,000). max response, %. AID 652105. PI5P4Kalpha enzyme, ADP-Glo luminescence, 60 min; stronger effect = lower value. P48426; active = max response of -50% or lower; inconclusive = between -30% and -50%; inactive = -30% or higher; also: value at the top dose of about 77 µM
Target sequence (P48426 whole entry, looked up): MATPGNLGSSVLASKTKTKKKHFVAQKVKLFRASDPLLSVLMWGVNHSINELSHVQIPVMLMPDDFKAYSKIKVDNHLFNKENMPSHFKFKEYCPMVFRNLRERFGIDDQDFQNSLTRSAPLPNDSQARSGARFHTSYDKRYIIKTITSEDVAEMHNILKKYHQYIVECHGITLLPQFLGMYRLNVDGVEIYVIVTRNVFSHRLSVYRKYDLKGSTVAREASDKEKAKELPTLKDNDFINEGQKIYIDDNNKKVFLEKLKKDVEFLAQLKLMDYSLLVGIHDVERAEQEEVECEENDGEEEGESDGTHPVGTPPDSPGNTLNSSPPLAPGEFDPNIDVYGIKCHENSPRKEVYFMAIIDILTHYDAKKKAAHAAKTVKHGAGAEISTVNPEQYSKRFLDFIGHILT
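Compounds were pin-transferred onto PI5P4Kalpha and substrate in HEPES pH 7.4 buffer with EGTA, CHAPS and 5% DMSO. ATP (5 microM final) started the reaction, which ran 60 minutes at room temperature before ADP-Glo detection.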
Pol iota inh: blocks human DNA polymerase iota activity | Q9UNA4 | Pol iota fluorescent replication assay, 10 min | Potency, µM (series often up to 115 µM), most hits filed as inhibitors | actives 1% (n = 390,000) | AID 588590
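Fluorescent replication assay read twice, at 0 min and 10 min after adding 50 nM (final) substrate. Enzyme (10 nM) and compounds were first incubated 15 min at room temperature; enzyme-free buffer wells were negative controls.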
Pol kappa inh: blocks human DNA polymerase kappa activity. Q9UBT6. purified Pol kappa, fluorescent DNA synthesis assay, 10 min. Potency, µM (titrated, usually from 107 µM), hits mostly inhibitors. actives 0.53% (n = 400,000)
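Readout: fluorescence, taken kinetically at 0 and 10 min. Conditions: 10 nM Pol kappa, 15 min RT compound preincubation, 50 nM substrate final. Controls: enzyme-free buffer wells.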
WRN helicase inh: inhibitors of human WRN helicase; Q14191; WRN helicase unwinding, fluorescent forked duplex, kinetic; Potency, µM (doses to about 114 µM), hits mostly inhibitors; actives 0.46% (n = 360,000); AID 651768; also: nearly all actives have a fitted effect of over 55% in size
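Screening of the MLSMR collection measured strand separation of a quenched forked DNA duplex (100 nM) by 20 nM WRN with 2 mM ATP, all final. Compounds were preincubated with enzyme 15 min at room temperature.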
Pol eta inh: DNA polymerase eta (human) inhibition; Q9Y253; recombinant Pol eta, fluorescent DNA replication assay; Potency, µM (doses to about 114 µM), usual class: inhibitors; actives 1.2% (n = 390,000); AID 588591
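Fluorescent replication assay: 50 nM final substrate added after a 15 min room-temperature compound preincubation with 10 nM enzyme. Signal taken at 0 min and again at 10 min.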
Pol beta inh: inhibitors of human DNA polymerase beta; P06746; AID 485314; Potency, µM (titrated, usually from 114 µM), actives largely listed as inhibitors; actives 1.3% (n = 340,000); Pol beta primer extension/strand displacement, fluorescence kinetic
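Preincubation: enzyme (10 nM) with compound, 15 min, RT. Reaction: substrate added to 50 nM final. Reads: 0 and 10 min. Analysis: normalized, Hill fit.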
TbPGK inh: validation of Trypanosoma brucei phosphoglycerate kinase inhibitors | shares compounds with Pol kappa inh | TbPGK coupled GAPDH assay, Kinase-Glo luminescence | Potency, µM (titrated, usually from 57.5 µM), actives largely listed as inhibitors | actives 79% (n = 500); also: nearly all actives have a fitted effect of over 65% in size
Pol iota confirm: Inhibitors of human DNA polymerase iota, confirmation; shares compounds with Pol kappa inh; actives 77% (n = 1,500); Pol iota primer extension, TAMRA/BHQ fluorescence; Potency, µM, usual class: inhibitors
A number is an active result. Unless noted, calls follow the shape of the dose curve; as a rule, active = well fitted curve in the direction sought with a large enough effect; inconclusive = small, poorly fitted or top-dose-only effect, or another doubt; inactive = no such curve, though single readings can be large; an effect the other way counts as inactive or inconclusive.

Screening Cc1ccc(C(=O)O/N=C(\N)c2ccccn2)cc1 returned PI5P4Ka inh -54.9, Pol iota inh inactive, Pol kappa inh inactive, WRN helicase inh inactive, Pol eta inh inactive, Pol beta inh inactive and TbPGK inh 6.51µM.
CCOc1ccc(NC(=O)CSc2cn(CC(=O)N3CCCCCC3)c3ccccc23)cc1 was read as Pol iota inh inactive, Pol kappa inh inactive, Pol eta inh inactive and Pol beta inh inactive.
Screening COc1ccc(CNC(=O)c2cc3cccc4c3n2CC(C)S4)cc1 (stereo not given) returned Pol iota inh inactive, Pol kappa inh inactive, Pol eta inh inactive and Pol beta inh inactive.
`Cc1ccc(NC(=O)CSc2nc3ccccc3c3nc(CCn4c(C)nc5ccccc54)nn23)cc1F` gave Pol iota inh 79µM, Pol kappa inh inactive, Pol eta inh inconclusive, Pol beta inh inconclusive and Pol iota confirm inconclusive.
For CCOc1ccc(NS(=O)(=O)c2ccc(C(=O)N(C)C)s2)cc1 the results were Pol iota inh inactive, Pol kappa inh inactive, Pol eta inh inactive and Pol beta inh inactive.
`Cc1ccc2nc3sc(C(=O)Nc4ccc(F)cc4)cc3cc2c1` gave Pol iota inh inconclusive, Pol kappa inh inactive, Pol eta inh inactive, Pol beta inh 2.5µM and Pol iota confirm 75.
`Cc1cncn1CCc1nc2c3ccccc3nc(SCC(=O)Nc3ccc(F)cc3)n2n1` gave Pol iota inh inactive, Pol kappa inh inactive, Pol eta inh inactive, Pol beta inh inactive and TbPGK inh inactive.
Cc1ccc(N=C2NC(=O)S/C2=C\c2ccco2)cc1 was read as PI5P4Ka inh inactive, Pol iota inh inconclusive, Pol kappa inh inactive, WRN helicase inh inconclusive, Pol eta inh inactive, Pol beta inh 7.9µM and Pol iota confirm 67.
O=C(CCN1C(=O)/C(=C/c2ccc(Cl)cc2)SC1=S)Nc1cccc(C(=O)O)c1 was read as PI5P4Ka inh inactive, Pol iota inh inactive, Pol kappa inh inactive, WRN helicase inh 56.2µM, Pol eta inh 89.1µM, Pol beta inh inactive and Pol iota confirm inconclusive.
Cc1cc(=O)[nH]c2cc(N)ccc12 was read as Pol iota inh inactive and Pol kappa inh inactive.
Screening Cc1cc(Cl)c(OCCOCCN2CCCC(C)C2)c(Br)c1 (stereo not given) returned PI5P4Ka inh inactive, Pol iota inh inactive, Pol kappa inh inactive, WRN helicase inh inactive, Pol eta inh inactive and Pol beta inh inactive.
O=c1oc2ccccc2cc1-c1cn2ccccc2n1 was read as PI5P4Ka inh inactive, Pol iota inh inactive, Pol kappa inh inactive, WRN helicase inh inactive, Pol eta inh inactive, Pol beta inh inactive and TbPGK inh inconclusive.
For CCOC(=O)c1c(C)[nH]c(=S)c(C#N)c1-c1ccc(OC)cc1 the results were Pol iota inh inconclusive, Pol kappa inh inactive, WRN helicase inh inactive, Pol eta inh inactive and Pol beta inh inactive.
For Cc1ccc(-c2nc3ccccc3o2)cc1NC(=S)NC(=O)/C=C/c1ccco1 the results were PI5P4Ka inh inconclusive, Pol iota inh inconclusive, Pol kappa inh inactive, WRN helicase inh inconclusive, Pol eta inh 22µM, Pol beta inh 40µM and Pol iota confirm inconclusive.
For Cc1ccc(C)c(NC(=O)CSc2ncc(S(=O)(=O)c3ccc(C)c(Cl)c3)c(=O)[nH]2)c1 the results were Pol iota inh inactive, Pol kappa inh inactive, Pol eta inh inactive and Pol beta inh inactive.
`N/C(=N\OC(=O)c1ccccc1)c1ccccn1` gave PI5P4Ka inh inconclusive, Pol iota inh inactive, Pol kappa inh inactive, WRN helicase inh inactive, Pol eta inh inactive, Pol beta inh inactive and TbPGK inh 10.3µM.
Screening CCN(C(=O)c1cc2c(s1)-c1c(C)cccc1OC2)c1ccccc1F returned Pol iota inh inactive, Pol kappa inh inactive, Pol eta inh inactive and Pol beta inh inactive.
